Common to all, as to test: NCI-60 one-dose screen, 48 h (100 = growth as untreated, 0 = no growth, -100 = all killed)
Settings in all cases: 10 µM unless noted

Assay [1] deals with SK-MEL-2 melanoma.
The test system of assay [2] is EKVX NSCLC.
For assay [3], the system named is SN12C renal.
For assay [4], the system named is UO-31 renal.
For assay [5], the system named is TK-10 renal.
The test system of assay [6] is ACHN renal.
Assay [7] concerns CAKI-1 renal.
The subject of assay [8] is CCRF-CEM leukemia.
Assay [9] has as its system MOLT-4 leukemia.
The test system of assay [10] is A498 renal.

About 83,000 compounds went through this panel and 20% of them were active in at least one assay; those are over-represented in the sample as a whole.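 Single-concentration screen, 48 h exposure, 96-well plates. Endpoint: percent growth. Below 10 = active.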 Unmarked numbers belong to inactive results. Activity calls are given as the source filed them.

We go through 14 compounds from PubChem BioAssay (NCI).

Take `C[C@H]1[C@H](C)CC[C@]2(C(=O)O)CC[C@]3(C)C(=CC[C@@H]4[C@@]5(C)C[C@@H](Cc6cn([C@@H]7O[C@H](CO)[C@@H](O)[C@H](O)[C@H]7O)nn6)[C@H](O)C(C)(C)[C@@H]5CC[C@]43C)[C@H]12`: the growth is 99.9% in [1]; 96.8% in assay [2]; 97.1% in assay [3]; 91.8% in assay [4]; 89.2% in assay [5]; 99.2% in assay [6]. The growth in assay [7] was 97.2%; in [8], 99.3%; in assay [9], 94.2%.

Consider `O=C1/C(=C/c2ccccc2)CN(C(=O)c2cccnc2)C/C1=C\c1ccccc1`, for which the growth in assay [1] was 89.6%; in assay [2], 30.2%; in assay [3], 6.72% (active); in assay [4], -54.5% (active); in assay [5], 20.7%; in assay [6], -15.7% (active). For the same compound, the growth in assay [7] is 5.87% (active); in assay [8] it was -15% (active); in assay [9] it was 0.998% (active).

Take `Cc1ncc(C(=O)Nc2ccc(CN3CCN(C)CC3)c(C(F)(F)F)c2)cc1C#Cc1cnc(N)c2ccncc12`: the growth in [1] was -55.8% (active); in assay [2] it was -18.9% (active); in assay [3] it was -26.8% (active); in [4] it was -42.2% (active); in assay [5] it was -59% (active); in assay [6], -64.3% (active). Moreover, the growth is -56.8% (active) in assay [7], -23.3% (active) in [8] and -42.5% (active) in assay [9].

With `O=[N+]([O-])/C(=C\c1ccco1)c1ccccc1Cl`, the growth is 60.6% in assay [1]; 83.1% in [2]; 78.4% in assay [3]; 66.6% in assay [4]; 82.8% in assay [5]; 81.1% in assay [6]. Also, the growth in [7] was 67%; in [10], 41.9%; in [8] it was 60.5%; in assay [9], 74.1%.

Take `COc1cc(C(=O)/C=C/c2ccc(N3CCN(C)CC3)cc2)cc(OC)c1OC`: the growth in assay [1] was 107%; in assay [2], 88.6%; in assay [3], 98.5%; in [4] it was 73.2%; in [5] it was 110%; in [6], 97.6%. Besides, the results for the growth in assay [7], in [8] and in [9] were 90.9%, 105% and 98%, respectively.

In the case of `C/C(C=O)=C\c1ccc2c(c1)OCO2`, the growth in assay [1] was 109%; in [2], 102%; in assay [3], 110%; in [4], 102%; in assay [5] it was 90.7%; in [6], 113%. Moreover, the figures for the growth in assay [7], in [8] and in [9] were 107%, -5.12% (active) and 116%, respectively.

For the compound `CN1CCN(c2ccc(NC(=O)c3cncnc3Nc3ccc4c(ccn4Cc4cccc(F)c4)c3)cc2)CC1`, the growth was 98.1% in assay [1]; 86.1% in assay [2]; 71.5% in assay [3]; 46.3% in assay [4]; 101% in assay [5]; 58.5% in assay [6]. Further, the growth in [7] is 75.5%; in assay [8], 11.6%; in [9], -2.02% (active).

As to `O=C1c2cc3c(cc2-c2c1c1ccc(Cl)cc1c(=O)n2C[C@H](O)CO)OCO3`, the growth in [1] is -9.57% (active); in assay [2], 4.75% (active); in [3] it was 10.1%; in [4] it was -85.6% (active); in assay [5], 14.6%; in assay [6], -72.2% (active). The growth is -35.3% (active) in assay [7], 9.33% (active) in assay [8] and -17.2% (active) in assay [9].

Regarding `CS(=O)(=O)Nc1cc(-c2ccc3ncnc(Nc4ccc5c(cnn5Cc5cccnc5)c4)c3c2)cnc1Cl`, the growth in assay [1] is 14%; in assay [2] it was 68.2%; in assay [3] it was 46.2%; in assay [4], 47.9%; in assay [5], 49%; in [6], 75.8%. For the same compound, the results for the growth in assay [7], in [8] and in assay [9] were 40.2%, 32.9% and 24.7%, respectively.

Consider `N#Cc1c(Nc2ccc(F)cc2)n[nH]c1-c1cccs1`, for which the growth is 117% in assay [1]; 92.6% in assay [2]; 89.5% in assay [3]; 74.1% in assay [4]; 135% in assay [5]; 88.4% in assay [6]. Moreover, the growth in [7] was 88.9%; in assay [8], 100%; in assay [9] it was 103%.

Consider `COc1cc2oc(-c3cccc(NC(=O)c4ccc5c(c4)OCO5)c3)cc(=O)c2c(OC)c1OC`, for which the growth in assay [1] is 62.4%; in assay [2], 83.2%; in assay [3] it was 42.1%; in assay [4], 24.2%; in [5], 61.6%; in [6], 47.8%. Also, the figures for the growth in assay [7], in assay [8] and in assay [9] were 77.1%, -11.9% (active) and 2.9% (active), respectively.

Regarding `COC(=O)C1=Nc2ccc(F)cc2/C1=C\c1sc(Nc2ccc(O)cc2)nc1O`, the growth in assay [1] was 47.3%; in [2] it was 89.8%; in assay [3], 85.7%; in [4], 62.6%; in assay [5], 96.9%; in assay [6], 84.9%. The growth in [7] was 55.5%; in assay [8] it was 28.2%; in assay [9], 30.4%.

For the compound `C=C1C(=O)O[C@H]2[C@H]1CC/C(COC(=O)NCc1ccc(Cn3c(=O)sn(-c4ccc(OC)cc4)c3=O)cc1)=C\CC[C@@]1(C)O[C@@H]21`, the growth in assay [1] is 68.1%; in assay [2], 97.1%; in assay [3] it was 65.2%; in [4], -14.6% (active); in assay [5], 1.08% (active); in assay [6], -8.56% (active). In addition, the growth in assay [7] was 55.9%; in assay [8] it was -34.7% (active); in assay [9], -12.2% (active).

With `Cc1ccc(C(=O)c2ccc(CC(=O)N/N=C/c3ccc(O)cc3O)n2C)cc1`, the growth was 59.5% in [1]; 34.2% in assay [2]; 55.7% in assay [3]; 19.8% in assay [4]; 52.9% in [5]; 16.5% in [6]. Further, the growth is 46.6% in [7], 16.8% in assay [8] and 12.6% in [9].
